{"source": "paper PMC7862700", "about": "“An all-to-all approach to the identification of sequence-specific readers for epigenetic DNA modifications on cytosine”", "assay_in_all_cases": "DAPPL (digital affinity profiling via proximity ligation, sequencing); 10 mM Tris-HCl pH 7.5, 50 mM NaCl, 1 mM DTT, 4% glycerol, room temperature, 30 min; GST-TFs on glutathione beads, 16-mer random dsDNA library, 0.1% formaldehyde crosslink after washing; high values mean tight binding", "key": {"ETV5": {"biological_target": "ETV5 (Homo sapiens, UniProt P41161 1-510)", "sequence (P41161 whole entry, the tested form may be a part)": "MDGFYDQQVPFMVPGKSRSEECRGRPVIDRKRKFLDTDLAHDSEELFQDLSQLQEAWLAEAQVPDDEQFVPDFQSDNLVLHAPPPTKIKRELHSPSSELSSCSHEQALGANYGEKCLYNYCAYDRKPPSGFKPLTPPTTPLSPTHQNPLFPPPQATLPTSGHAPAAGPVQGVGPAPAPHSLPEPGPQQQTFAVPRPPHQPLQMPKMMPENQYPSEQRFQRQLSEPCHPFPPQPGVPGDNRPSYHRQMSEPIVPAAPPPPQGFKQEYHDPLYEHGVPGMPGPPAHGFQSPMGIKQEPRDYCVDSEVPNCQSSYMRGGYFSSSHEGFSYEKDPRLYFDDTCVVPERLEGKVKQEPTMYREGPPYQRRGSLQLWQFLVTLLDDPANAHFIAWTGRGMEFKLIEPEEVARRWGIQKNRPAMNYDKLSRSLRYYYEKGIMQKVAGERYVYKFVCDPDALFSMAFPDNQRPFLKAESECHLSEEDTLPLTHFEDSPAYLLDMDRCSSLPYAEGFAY", "settings": "protein: recombinant; tags: N-terminal GST; dsDNA, one strand shown", "outline": "(§1)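 Binding signal is each hexamer's read frequency for a factor divided by its frequency in the tag-only sample. The factors were GST-fused human transcription factors from yeast, captured on glutathione beads, DNA-barcoded and pooled with that sample. Pools were incubated with 200 nmole of a random double-stranded 16-mer DNA library in Tris/NaCl/DTT/glycerol buffer at room temperature for 30 min, then washed, crosslinked with 0.1% formaldehyde, proximity-ligated with BsaI/T4 ligase (1 h, 37 °C), PCR-amplified and sequenced on an Illumina NextSeq500.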"}, "HSF1": {"biological_target": "HSF1 (Homo sapiens, UniProt Q00613 1-529)", "sequence (Q00613 whole entry)": "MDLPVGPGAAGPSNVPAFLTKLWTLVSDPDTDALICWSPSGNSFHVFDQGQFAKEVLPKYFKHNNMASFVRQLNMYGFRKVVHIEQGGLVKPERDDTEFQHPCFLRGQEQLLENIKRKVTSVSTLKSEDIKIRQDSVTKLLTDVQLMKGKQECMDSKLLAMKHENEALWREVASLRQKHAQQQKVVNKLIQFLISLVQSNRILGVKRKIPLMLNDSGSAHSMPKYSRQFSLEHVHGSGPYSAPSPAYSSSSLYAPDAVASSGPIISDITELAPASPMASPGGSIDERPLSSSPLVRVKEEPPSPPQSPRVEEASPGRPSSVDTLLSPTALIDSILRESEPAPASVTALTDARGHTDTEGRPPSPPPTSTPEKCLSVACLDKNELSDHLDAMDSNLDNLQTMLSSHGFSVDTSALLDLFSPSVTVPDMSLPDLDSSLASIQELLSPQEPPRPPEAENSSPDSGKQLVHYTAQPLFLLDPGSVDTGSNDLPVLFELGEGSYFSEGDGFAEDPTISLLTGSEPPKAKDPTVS", "settings": "protein: recombinant; tags: N-terminal GST; chain copies: 3; dsDNA, one strand shown", "outline": "as §1"}, "SPIC": {"biological_target": "T1, SPIC (Homo sapiens, UniProt Q8N5J4 1-248)", "T1 sequence": "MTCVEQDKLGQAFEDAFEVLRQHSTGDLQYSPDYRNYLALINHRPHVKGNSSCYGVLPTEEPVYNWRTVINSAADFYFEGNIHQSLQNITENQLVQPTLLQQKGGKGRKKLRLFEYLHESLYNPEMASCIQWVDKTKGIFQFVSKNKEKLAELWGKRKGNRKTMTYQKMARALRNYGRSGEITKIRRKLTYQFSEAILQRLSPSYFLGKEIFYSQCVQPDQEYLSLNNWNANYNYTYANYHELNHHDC", "settings": "protein: recombinant; tags: N-terminal GST; dsDNA, one strand shown", "outline": "as §1"}, "ELK4": {"biological_target": "T2, ELK4 (Homo sapiens, UniProt P28324-2 1-405)", "T2 sequence": "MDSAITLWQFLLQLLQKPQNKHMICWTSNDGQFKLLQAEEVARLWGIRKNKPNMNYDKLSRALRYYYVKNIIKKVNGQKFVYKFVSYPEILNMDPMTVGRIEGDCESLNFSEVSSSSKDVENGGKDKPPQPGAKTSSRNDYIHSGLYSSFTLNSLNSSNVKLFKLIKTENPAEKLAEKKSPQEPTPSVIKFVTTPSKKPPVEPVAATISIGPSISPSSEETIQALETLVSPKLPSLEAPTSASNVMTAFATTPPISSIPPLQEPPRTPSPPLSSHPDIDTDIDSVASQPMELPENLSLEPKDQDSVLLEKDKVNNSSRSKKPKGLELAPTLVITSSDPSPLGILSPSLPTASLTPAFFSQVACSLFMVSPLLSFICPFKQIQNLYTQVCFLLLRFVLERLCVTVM", "settings": "protein: recombinant; tags: N-terminal GST; dsDNA, one strand shown", "outline": "as §1"}, "CRX": {"biological_target": "CRX (Homo sapiens, UniProt O43186 1-299)", "sequence (O43186 whole entry)": "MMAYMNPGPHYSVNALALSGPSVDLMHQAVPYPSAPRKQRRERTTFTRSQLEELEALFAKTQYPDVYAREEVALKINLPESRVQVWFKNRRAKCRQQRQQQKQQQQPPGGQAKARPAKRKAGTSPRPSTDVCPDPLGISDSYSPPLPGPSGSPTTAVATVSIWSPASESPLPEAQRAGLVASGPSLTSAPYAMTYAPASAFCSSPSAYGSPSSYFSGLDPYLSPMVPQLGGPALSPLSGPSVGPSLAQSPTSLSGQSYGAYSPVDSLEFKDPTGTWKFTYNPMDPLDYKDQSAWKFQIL", "settings": "protein: recombinant; tags: N-terminal GST; dsDNA, one strand shown", "outline": "as §1"}, "ETV1": {"biological_target": "ETV1 (Homo sapiens, UniProt P50549 1-477)", "sequence (P50549 whole entry)": "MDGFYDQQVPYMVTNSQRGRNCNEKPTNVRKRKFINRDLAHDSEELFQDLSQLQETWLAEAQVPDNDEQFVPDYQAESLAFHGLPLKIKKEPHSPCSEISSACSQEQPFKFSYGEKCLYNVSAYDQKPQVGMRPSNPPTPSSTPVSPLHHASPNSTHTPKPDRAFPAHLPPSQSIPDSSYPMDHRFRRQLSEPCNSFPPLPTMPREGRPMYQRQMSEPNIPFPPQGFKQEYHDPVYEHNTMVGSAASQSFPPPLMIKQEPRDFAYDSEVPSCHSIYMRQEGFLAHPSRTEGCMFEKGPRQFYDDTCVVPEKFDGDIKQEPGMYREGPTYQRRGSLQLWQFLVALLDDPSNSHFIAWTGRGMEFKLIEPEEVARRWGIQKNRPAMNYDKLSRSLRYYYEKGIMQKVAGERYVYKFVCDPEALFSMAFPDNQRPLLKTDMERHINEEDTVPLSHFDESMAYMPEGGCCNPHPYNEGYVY", "settings": "protein: recombinant; tags: N-terminal GST; dsDNA, one strand shown", "outline": "as §1"}, "ETV3L": {"biological_target": "T3, ETV3L (Homo sapiens, UniProt Q6ZN32 1-361)", "T3 sequence": "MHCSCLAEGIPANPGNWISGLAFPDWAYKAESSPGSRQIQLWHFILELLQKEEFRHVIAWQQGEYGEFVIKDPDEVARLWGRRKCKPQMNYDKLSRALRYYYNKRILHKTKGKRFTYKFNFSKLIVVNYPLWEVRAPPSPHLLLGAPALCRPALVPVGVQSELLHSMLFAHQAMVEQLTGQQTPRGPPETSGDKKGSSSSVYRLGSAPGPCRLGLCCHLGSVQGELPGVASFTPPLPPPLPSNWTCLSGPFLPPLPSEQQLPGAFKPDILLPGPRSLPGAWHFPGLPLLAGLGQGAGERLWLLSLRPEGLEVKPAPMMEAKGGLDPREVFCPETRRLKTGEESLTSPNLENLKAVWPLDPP", "settings": "protein: recombinant; tags: N-terminal GST; dsDNA, one strand shown", "outline": "as §1"}, "ETS2": {"biological_target": "T4, ETS2 (Homo sapiens, UniProt P15036 1-469)", "T4 sequence": "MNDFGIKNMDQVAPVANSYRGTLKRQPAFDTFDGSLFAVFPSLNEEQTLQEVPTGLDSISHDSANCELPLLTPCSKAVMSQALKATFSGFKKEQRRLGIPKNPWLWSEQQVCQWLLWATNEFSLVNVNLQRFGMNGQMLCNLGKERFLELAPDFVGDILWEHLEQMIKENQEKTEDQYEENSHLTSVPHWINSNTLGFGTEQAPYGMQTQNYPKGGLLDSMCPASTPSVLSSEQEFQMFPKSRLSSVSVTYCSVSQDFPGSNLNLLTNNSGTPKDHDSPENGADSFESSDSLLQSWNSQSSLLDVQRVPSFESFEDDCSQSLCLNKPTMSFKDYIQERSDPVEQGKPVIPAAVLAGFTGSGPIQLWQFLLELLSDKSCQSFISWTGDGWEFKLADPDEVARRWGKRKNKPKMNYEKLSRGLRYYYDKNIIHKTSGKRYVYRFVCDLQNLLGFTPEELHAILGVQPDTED", "settings": "protein: recombinant; tags: N-terminal GST; dsDNA, one strand shown", "outline": "as §1"}, "SPDEF": {"biological_target": "T5, SPDEF (Homo sapiens, UniProt O95238 1-335)", "T5 sequence": "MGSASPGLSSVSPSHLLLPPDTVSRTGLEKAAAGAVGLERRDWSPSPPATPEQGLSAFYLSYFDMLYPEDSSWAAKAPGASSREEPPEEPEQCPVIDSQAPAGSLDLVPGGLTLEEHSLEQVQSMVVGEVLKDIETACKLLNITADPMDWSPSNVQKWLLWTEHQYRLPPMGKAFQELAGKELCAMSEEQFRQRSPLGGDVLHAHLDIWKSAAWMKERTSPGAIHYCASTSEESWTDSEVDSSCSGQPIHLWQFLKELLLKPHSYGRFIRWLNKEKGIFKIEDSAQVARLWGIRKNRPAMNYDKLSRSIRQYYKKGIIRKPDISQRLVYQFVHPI", "settings": "protein: recombinant; tags: N-terminal GST; dsDNA, one strand shown", "outline": "as §1"}, "ELF5": {"biological_target": "T6, ELF5 (Homo sapiens, UniProt Q9UKW6-2 1-255)", "T6 sequence": "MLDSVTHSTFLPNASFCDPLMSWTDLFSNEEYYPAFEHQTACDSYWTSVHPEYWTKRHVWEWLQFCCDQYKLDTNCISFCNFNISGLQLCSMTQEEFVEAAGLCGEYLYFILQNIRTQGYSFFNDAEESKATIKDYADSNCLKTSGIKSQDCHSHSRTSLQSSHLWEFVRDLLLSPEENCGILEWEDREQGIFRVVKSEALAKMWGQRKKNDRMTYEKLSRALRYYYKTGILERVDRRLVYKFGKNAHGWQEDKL", "settings": "protein: recombinant; tags: N-terminal GST; dsDNA, one strand shown", "outline": "as §1"}}, "data": [{"sequence": "TCATAA", "values": [{"measurement": "binding signal", "setting": "ETV5", "result": "1.06 fold enrichment (6-mer frequency, TF over GST control)"}, {"measurement": "binding signal", "setting": "HSF1", "result": "1.14 fold enrichment (6-mer frequency, TF over GST control)"}, {"measurement": "binding signal", "setting": "SPIC", "result": "1.12 fold enrichment (6-mer frequency, TF over GST control)"}, {"measurement": "binding signal", "setting": "ELK4", "result": "1.09 fold enrichment (6-mer frequency, TF over GST control)"}, {"measurement": "binding signal", "setting": "CRX", "result": "1.38 fold enrichment (6-mer frequency, TF over GST control)"}, {"measurement": "binding signal", "setting": "ETV1", "result": "1.07 fold enrichment (6-mer frequency, TF over GST control)"}, {"measurement": "binding signal", "setting": "ETV3L", "result": "1 fold enrichment (6-mer frequency, TF over GST control)"}, {"measurement": "binding signal", "setting": "ETS2", "result": "1.01 fold enrichment (6-mer frequency, TF over GST control)"}, {"measurement": "binding signal", "setting": "SPDEF", "result": "1.01 fold enrichment (6-mer frequency, TF over GST control)"}, {"measurement": "binding signal", "setting": "ELF5", "result": "1.02 fold enrichment (6-mer frequency, TF over GST control)"}]}]}
